# Assay outcomes from PubChem BioAssay.
# D2 ag-1 – Beta-Arrestin HTS for Positive Allosteric Modulators of the Human D2 Dopamine Receptor: Agonists; D(2) dopamine receptor (Homo sapiens), P14416; DiscoveRx PathHunter D2 beta-arrestin, luminescence, 90 min; 100% = 57 uM dopamine signal; activation, % (no concentration beside the values); hit rate 0.084% among 360,000; in the data active = activation above about 40%; inconclusive = between about 15% and that limit
#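 Agonist mode: compounds alone added to overnight-plated D2 PathHunter cells for 90 min at 37 C, with 57 uM final dopamine (EC100) defining full response. Beta-arrestin recruitment detected by chemiluminescent reagent, read after 1 h at ambient temperature.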
# D2 ag-2 – HTS Assay for Allosteric Agonists of the Human D2 Dopamine Receptor: Primary Screen for Agonists. hit rate 0.53% among 340,000. AID 485358, 2010. activation, % at 2 µM. D(2) dopamine receptor (Homo sapiens), P14416. HEK293 T-REx D2 cells, calcium flux agonist mode;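 active = activation over 3 SD above normal in the single-dose calcium agonist read, cut at about 30% in these data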; note: 0% is about no effect
#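 Agonism is scored from calcium flux in a force-coupled, inducible HEK293 cell line expressing D2, read kinetically for 180 s after compound addition against dopamine controls.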
# Apoferritin bind – qHTS Assay for Identification of Novel General Anesthetics; Potency, µM (series often up to 77.5 µM), for inactives: at the top dose activity change, negative = displacement, usual class: inhibitors; apoferritin/1-aminoanthracene competitive binding, fluorescence; Ferritin light chain (Equus caballus), P02791; AID 485281, 2010; hit rate 0.074% among 350,000; active = well fitted inhibition curve with a large enough effect; inconclusive = small, poorly fitted or top-dose-only effect; inactive = no such curve, though single readings can be large or run the other way; note: potency is the fitted concentration of half-maximal effect; % is set by controls: 0 for no effect and ±100 for the full control effect; nearly all actives have a fitted effect of over 20% in size
# Target sequence (P02791 2-175 limits assumed): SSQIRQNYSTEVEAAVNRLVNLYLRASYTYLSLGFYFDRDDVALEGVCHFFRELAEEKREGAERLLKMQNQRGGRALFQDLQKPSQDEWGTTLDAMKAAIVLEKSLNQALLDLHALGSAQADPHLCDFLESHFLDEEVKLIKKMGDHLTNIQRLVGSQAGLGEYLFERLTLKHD
#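 Steps: apoferritin (10 uM) was premixed with half-saturated 1-AMA in PBS, compounds were pin-transferred, plates stood 10 min at room temperature, fluorescence was read at 380/535 nm, and curves were fitted with a Hill equation.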
# D2 antagonist – HTS Assay for Allosteric Antagonists of the Human D2 Dopamine Receptor: Primary Screen for Antagonists; hit rate 2% among 340,000; AID 485344, 2010; inhibition, % at 10 µM; HEK293 TREx D2 cells, calcium flux, dopamine EC80; D(2) dopamine receptor (Homo sapiens), P14416; in the data active = inhibition above about 30%; inactive = below that, where a call was filed; note: 0% is about no effect
#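 Measurement of antagonist activity uses fluorescent calcium dye in inducible HEK293 T-REx D2 cells: 10 s baseline, compound addition with 180 s read, EC80 dopamine addition with a further 180 s read.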
# D2 PAM-1 – HTS Assay for Positive Allosteric Modulators of the Human D2 Dopamine Receptor: Primary Screen for Potentiators. AID 485347, 2010. hit rate 0.34% among 340,000. D(2) dopamine receptor (Homo sapiens), P14416. potentiation, % at 10 µM. HEK293 T-REx D2, calcium flux, EC20 dopamine potentiation;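 active = potentiation over 3 SD above the plate norm, cut at about 30% in these data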; note: 0% is about no effect
#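 Tetracycline-induced Hek293 Trex D2 cells, force-coupled to calcium, loaded with no-wash calcium dye. Compound added with 180 s kinetic read for agonism, then EC20 dopamine and a further 180 s read for potentiation.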
# D2 PAM-2 – Beta-Arrestin HTS for Positive Allosteric Modulators of the Human D2 Dopamine Receptor: Potentiators | potentiation, % (concentration not given with the values) | DiscoveRx D2 beta-arrestin cells, luminescence, 90 min; 100% = 57 uM dopamine signal | D(2) dopamine receptor (Homo sapiens), P14416 | AID 624464, 2012 | hit rate 0.23% among 360,000; in the data active = potentiation above about 50%; inconclusive = mostly about 30% to 49%
#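 PathHunter D2 cells, attached overnight at 37 deg C, received compound in DMSO plus dopamine at EC20 (50 nM final) for 90 min at 37 deg C. Beta-arrestin recruitment was read as luminescence after 1 h with detection reagent at ambient temperature.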
# An asterisk follows results filed as active; ? = inconclusive; . = no result shown. In the library only some 2.5% were active in any assay of this set; here they are far more common.
SMILES,D2 ag-1,D2 ag-2,Apoferritin bind,D2 antagonist,D2 PAM-1,D2 PAM-2
CC(O)CNc1nc2c(c(=O)n(Cc3ccc(Br)cc3)c(=O)n2C)n1C (configuration not stated),5.9,-0.7,-7.1%,4.2,9.7,52.5*
COCc1nnc(NC(=O)c2ccc(OC)cc2OC)s1,-5.5,-0.8,-5.5%,39.4*,37.7*,-6.0
Cc1cc(C)cc(NC(=O)CSc2nc3nc(C)cc(C)c3c(=O)[nH]2)c1,0.9,0.6,.,34.6*,-2.5,1.7
CC(=O)C1=C(O)C(=O)N(CCC(=O)O)C1c1cccc(F)c1 (configuration not stated),-2.2,-0.5,-0.4%,7.3,8.6,-3.2
Cc1n[nH]c(C)c1Sc1ccccc1N,2.9,-0.1,-6.3%,-6.9,-8.4,0.2
CCOc1ccc(C(=O)Cc2cc(OC)c(OC)cc2[N+](=O)[O-])cc1,-0.2,-0.7,-9.1%,-10.8,2.7,-2.4
CC(=O)c1cccc(NC(=O)c2ccc3c(c2)CCCC3)c1,-3.9,0.3,-17.2%,32.9*,-30.2,-50.1
O=C(Nc1cn(-c2ccccc2)nc1-c1ccc(Cl)cc1)c1ccccc1,-2.0,-1.1,-10.2%,-11.4,6.7,-5.7
COc1ccc(OC)c(N(C(=O)c2ccco2)C(C(=O)NC2CCCC2)c2cc(OC)c(OC)c(OC)c2)c1 (configuration not stated),0.6,1.0,7.2%,36.2*,-0.8,3.4
COc1cc(CNCCSc2nnnn2C)ccc1OCc1ccccc1C,.,0.6,?,.,-10.3,.
CSc1oc(-c2ccccc2)nc1S(=O)(=O)c1ccc(C)cc1,-3.9,2.5,-14.4%,34.3*,0.6,-3.5
COc1cccc2sc(N3CCN(C(=O)c4ccc([N+](=O)[O-])o4)CC3)nc12,10.1,0.5,.,-1.7,-7.5,21.2
Cc1ccc(C(=O)N2CCN(S(=O)(=O)c3ccc(Br)cc3)CC2)o1,-3.8,0.0,-15.7%,2.4,-0.7,-8.4
O=C(COC(=O)/C=C/c1ccc(OC(F)F)cc1)NC1CCCC1,-3.1,0.0,.,32.2*,8.4,-15.9
COc1ccc(NC(=O)c2ccc(Br)c(S(=O)(=O)N3CCOCC3)c2)cc1,-1.8,2.2,3.9%,-21.3,33.4*,1.6
C=CCn1c(SCC(=O)N2c3ccccc3Sc3ccccc32)nnc1-c1ccco1,2.3,-0.7,-12.6%,-8.6,-6.7,-3.6
Cc1ccc(NC(=O)NC(=O)N(C(C)C)S(=O)(=O)c2ccc(C)cc2)cc1,7.5,6.5,?,43.5*,-10.3,-8.2
Cc1ccc(S(=O)(=O)N2CCCCC2)cc1NC(=O)COC(=O)C1=COCCO1,-0.9,0.6,-8.1%,12.0,38.0*,-4.8
Cc1ccc(NC(=O)Nc2ccc(S(N)(=O)=O)cc2)cc1,2.6,-0.2,0.2%,1.0,-8.4,-7.7
COc1cc(S(=O)(=O)NCc2ccc3c(c2)OCO3)c(OC)cc1C,-1.4,0.0,-5.5%,-8.4,1.5,-6.3
COc1cc2c(C#CCCCO)c(-c3ccc(C#N)cc3)oc(=O)c2cc1OC,-3.6,0.8,.,-0.7,12.4,-9.0
CCOc1ccccc1N1CCN(C/C=C/c2ccc(N(C)C)cc2)CC1,0.4,0.2,-17.6%,78.8*,-20.6,-33.7
O=c1cc(CSc2nnc(COc3ccccc3)n2-c2ccccc2)c2ccccc2[nH]1,-0.5,-0.7,-16.1%,3.5,-1.2,-12.1
CC(=O)Nc1ccc(N/C(N)=N/c2nc(C)cc(C)n2)cc1,-7.0,1.7,-5.3%,15.1,-4.1,-9.0
